# Test results: PubChem BioAssay (NCATS)
# Values joined by “and” are separate entries in the source; they are usually repeats but may differ in a detail not shown here. Equal entries are not always repeated. Records with an inconclusive call do not appear. Unmarked numbers belong to inactive results. Active and inactive are the calls of the source. Calls follow the shape of the dose curve; as a rule, active = well fitted curve in the direction sought with a large enough effect; inconclusive = small, poorly fitted or top-dose-only effect, or another doubt; inactive = no such curve, though single readings can be large; an effect the other way counts as inactive or inconclusive.
# What was measured:
# [1] = molecular target: Cellular tumor antigen p53 (Homo sapiens) (UniProt P04637); experiment: Primary qHTS for small molecule compounds that upregulate eGFP-tagged delta133p53alpha (in N-terminal) cells. (AID 2060322); settings: NCI-H358 eGFP-delta133p53alpha fluorescence, 24 h; activation: active compounds read high; also: nearly all actives have a fitted effect of over 75% in size; also: potency is read from the fitted curve at half-maximal effect;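 as to activation: series mostly up to about 56 µM; 0% = DMSO vehicle and 100% = reference activator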
# Sequence of Cellular tumor antigen p53 (Homo sapiens) (P04637 whole entry, looked up): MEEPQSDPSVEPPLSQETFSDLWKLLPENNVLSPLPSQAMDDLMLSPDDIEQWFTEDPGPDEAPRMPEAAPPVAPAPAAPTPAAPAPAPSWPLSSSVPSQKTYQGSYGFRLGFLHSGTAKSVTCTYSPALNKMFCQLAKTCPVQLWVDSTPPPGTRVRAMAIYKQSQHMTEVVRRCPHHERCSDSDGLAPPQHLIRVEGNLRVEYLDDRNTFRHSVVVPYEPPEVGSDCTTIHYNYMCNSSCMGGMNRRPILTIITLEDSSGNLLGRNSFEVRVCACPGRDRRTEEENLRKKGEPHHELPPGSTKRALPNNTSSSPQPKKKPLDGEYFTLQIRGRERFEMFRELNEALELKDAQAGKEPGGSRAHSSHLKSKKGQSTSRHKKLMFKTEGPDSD
# Outline: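 NCI-H358 cells pre-induced 24 h with 10 ng/ml doxycycline to express N-terminal eGFP-delta133p53alpha, then dosed 24 h at 37C without doxycycline; fixed, Hoechst-stained, GFP intensity by laser scanning cytometry, normalized to DMSO (0%) and 57.5 uM 5-azacytidine (100%).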
# [2] = molecular target: Aldehyde dehydrogenase, mitochondrial (Homo sapiens) (UniProt P05091); experiment: qHTS for Inhibitors of the Aldehyde Dehydrogenase Family (ALDH2) Primary screen (AID 2061308);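 also: plate controls were vehicle for no effect and reference inhibitor for full effect; nearly all actives have a fitted effect of over 55% in size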
# [3] = molecular target: Retinaldehyde dehydrogenase 3 (Homo sapiens) (UniProt P47895); experiment: qHTS for Inhibitors of the Aldehyde Dehydrogenase Family (ALDH1A3) Primary screen (AID 2061315);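 also: plate controls were DMSO vehicle for no effect and reference inhibitor for full effect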
# [4] = BET inhibitor-based combinations targeting novel dependencies in MECOM-rearranged (r) AML: SET-2 cell line (AID 2202231); settings: SET-2 AML cells viability, CellTiter-Glo luminescence, 48 h; viability: active compounds read low, concentration not given here; also: nearly all actives have a fitted effect of over 35% in size; also: potency is read from the fitted curve at half-maximal effect;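 as to viability: plate controls were DMSO treated cells for no effect and wells without cells for full effect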
# Outline: (§1)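 Each compound was tested at eleven concentrations on cells seeded at 500/well. After two days' incubation, ATP-based luminescence reported viability; responses relative to DMSO and blank wells yielded AUC and cell-line-centred Z-AUC.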
# [5] = BET inhibitor-based combinations targeting novel dependencies in MECOM-rearranged (r) AML: OCI-AML3 cell line (AID 2202232); settings: Potency: OCI-AML3 viability; also: nearly all actives have a fitted effect of over 35% in size; also: potency is read from the fitted curve at half-maximal effect;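 as to viability (% of control): series mostly up to about 46 µM; plate controls were DMSO vehicle wells for no effect and wells without cells for full effect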
# Outline: as §1
# [6] = BET inhibitor-based combinations targeting novel dependencies in MECOM-rearranged (r) AML: MV-4-11 cell line (AID 2202233); also: nearly all actives have a fitted effect of over 45% in size; also: potency is read from the fitted curve at half-maximal effect
# Outline: (§2)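 First, 500 cells per well were seeded; next, drugs were pinned as 11-point doses; then plates sat 48 hr in the incubator; finally CellTiter-Glo was added and luminescence read, with AUC and Z-AUC computed.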
# [7] = BET inhibitor-based combinations targeting novel dependencies in MECOM-rearranged (r) AML: HNT-34 cell line (AID 2202234); also: nearly all actives have a fitted effect of over 35% in size; also: potency is read from the fitted curve at half-maximal effect;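 as to viability (% of control): plate controls were vehicle wells for no effect and cell-free wells for full effect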
# Outline: as §2
# [8] = BET inhibitor-based combinations targeting novel dependencies in MECOM-rearranged (r) AML: UCSD-AML1 cell line (AID 2202235); also: nearly all actives have a fitted effect of over 40% in size; also: potency is read from the fitted curve at half-maximal effect;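 as to viability (% of control): series mostly up to about 46 µM; plate controls were DMSO vehicle wells for no effect and blank wells for full effect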
# Outline: as §2
# [9] = BET inhibitor-based combinations targeting novel dependencies in MECOM-rearranged (r) AML: AML-191 cell line (AID 2202236; also: nearly all actives have a fitted effect of over 35% in size; also: potency is read from the fitted curve at half-maximal effect;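 as to viability (% of control): plate controls were vehicle wells for no effect and wells without cells for full effect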)
# Outline: as §1
# [10] = BET inhibitor-based combinations targeting novel dependencies in MECOM-rearranged (r) AML: AML-194 cell line (AID 2202237; also: nearly all actives have a fitted effect of over 40% in size; also: potency is read from the fitted curve at half-maximal effect;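 as to viability (% of control): plate controls were vehicle wells for no effect and wells without cells for full effect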)
# Outline: as §1
Compound,activation [1],Potency [2],Potency [3],viability [4],Potency [5],Potency [6],Potency [7],Potency [8],Potency [9],Potency [10],Potency [1],Potency [4],viability (% of control) [5],viability (% of control) [7]
CCCCC(F)(F)[C@@]1(O)CC[C@H]2[C@H](CC(=O)[C@@H]2CCCCCCC(=O)O)O1,-19.7%,inactive,inactive,108%,inactive,0.235 µM (active),inactive,inactive,inactive,inactive,,,,
CCCCCCCCCC(=O)N[C@@H](Cc1c[nH]c2ccccc12)C(=O)N[C@H](CC(N)=O)C(=O)N[C@@H](CC(=O)O)C(=O)N[C@@H]1C(=O)NCC(=O)N[C@@H](CCCN)C(=O)N[C@@H](CC(=O)O)C(=O)N[C@H](C)C(=O)N[C@@H](CC(=O)O)C(=O)NCC(=O)N[C@H](CO)C(=O)N[C@@H]([C@@H](C)CC(=O)O)C(=O)N[C@@H](CC(=O)c2ccccc2N)C(=O)O[C@@H]1C,-9.73% and 21%,inactive,inactive,107%,inactive,inactive,inactive,,inactive,inactive,,,,
c1cc(-c2cnn3cc(-c4ccc(N5CCNCC5)cc4)cnc23)c2cccnc2c1,,inactive,inactive,,16.6 µM (active),3.32 µM (active),11.8 µM (active),8.33 µM (active),4.68 µM (active),2.95 µM (active),15.1 µM (active),5.25 µM (active),,
CCNC(=O)Nc1ncc(-c2cc(-c3c(C)cc(OC)cc3C)nc(-c3cnccn3)n2)s1,-5.36%,inactive,inactive,114%,inactive,inactive,inactive,,inactive,inactive,,,,
COc1cc2c(Oc3ccc(NC(=O)C4(C(=O)Nc5ccc(F)cc5)CC4)cc3F)ccnc2cc1OCCCN1CCOCC1,,inactive,inactive,,11.8 µM (active),0.0074 µM (active),0.833 µM (active),0.833 µM (active),0.662 µM (active),0.59 µM (active),7.57 µM (active),23.5 µM (active),,
CC(=O)Nc1ccc(C(=O)Nc2ccccc2N)cc1,3% and -4.47%,inactive,inactive,,16.6 µM (active),5.9 µM (active),11.8 µM (active),,18.6 µM (active),18.6 µM (active),,7.42 µM (active),,
CN(C)C/C=C/C(=O)Nc1ccc(C(=O)Nc2cccc(Nc3ncc(Cl)c(-c4c[nH]c5ccccc45)n3)c2)cc1,,inactive,inactive,,0.0833 µM (active),0.0468 µM (active),0.118 µM (active),0.132 µM (active),0.235 µM (active),0.296 µM (active),269 nM (active) and 343 nM (active),0.662 µM (active),,
CN1CCN(C2CCN(C(=O)Nc3cc(Oc4ccc(NC(=O)C5(C(=O)Nc6ccc(F)cc6)CC5)c(F)c4)ccn3)CC2)CC1,,inactive,inactive,,23.5 µM (active),0.296 µM (active),3.72 µM (active),,18.6 µM (active),11.8 µM (active),26.9 µM (active),20.9 µM (active),,
Cc1ccccc1-n1c(Cn2nc(-c3cccc(O)c3)c3c(N)ncnc32)nc2cccc(C)c2c1=O,21.6% and 16.7%,inactive,inactive,105%,1.86 µM (active),0.296 µM (active),14.8 µM (active),,14.8 µM (active),inactive,,,,
Nc1cccc(-c2cc3c(Oc4cccc(O)c4)ncnc3[nH]2)c1,-3.57%,inactive,inactive,,13.2 µM (active),2.95 µM (active),0.468 µM (active),,3.32 µM (active),5.9 µM (active),,20.9 µM (active),,
N#Cc1ccnc(N2C(=O)CC[C@H]2C(=O)N(c2cncc(F)c2)[C@H](C(=O)NC2CC(F)(F)C2)c2ccccc2Cl)c1,-19.7% and -8.38%,inactive,inactive,105%,inactive,inactive,inactive,,,inactive,,,,
Cc1cn2cc(C(=O)N(C)CCO)cc(N[C@@H]3CCOc4cccc(C)c43)c2n1,-18% and -4.46%,inactive,inactive,112%,inactive,inactive,inactive,inactive,inactive,inactive,,,,
Cc1cccc(Oc2cnc(=O)[nH]c2)c1,-25%,inactive,inactive,115%,inactive,inactive,inactive,,inactive,inactive,,,,
COc1cc(Nc2c(C#N)cnc3cc(OCCCN4CCN(C)CC4)c(OC)cc23)c(Cl)cc1Cl,,inactive,inactive,,6.61 µM (active),3.32 µM (active),0.59 µM (active),8.33 µM (active),,7.42 µM (active),30.9 µM (active) and 23.9 µM (active),16.6 µM (active),,
C=C1C[C@@]2(O)O[C@@]3(C[C@H]2C(C)C)[C@@H](C)CC[C@@H]13,3.34%,inactive,inactive,112%,inactive,inactive,inactive,inactive,,inactive,,,,
CCN(c1cc(C#CCN2CCOCC2)cc(C(=O)NCc2c(C)cc(C)[nH]c2=O)c1C)C1CCC(N(C)CCOC)CC1 (stereo not given),-11.7%,inactive,inactive,113%,inactive,inactive,inactive,inactive,inactive,inactive,,,,
CC(C)c1noc(N2CCC(COc3ccc(-c4ccc(S(C)(=O)=O)cc4)nc3)CC2)n1,-0.134% and -12.9%,inactive,inactive,,4.68 µM (active),2.35 µM (active),inactive,inactive,,inactive,,11.8 µM (active),,
NC(=O)c1ccccc1Nc1ccnc(Nc2cccc(O)c2)n1,,inactive,inactive,,18.6 µM (active),0.662 µM (active),,1.66 µM (active),,,30.1 µM (active),5.9 µM (active),,
Cc1c(C(=O)Nc2ccc(N3C[C@@H](C)O[C@@H](C)C3)nc2)cccc1-c1ccc(OC(F)(F)F)cc1,18.3% and -6.33%,inactive,inactive,98.5%,inactive,5.25 µM (active),inactive,inactive,,inactive,,,,
Clc1cc2c(NC3CCCC3)nnc(-c3ccncc3)c2cc1Cl,-9%,inactive,inactive,112%,0.468 µM (active),inactive,inactive,inactive,inactive,inactive,,,,
CN(C)C/C=C/C(=O)Nc1cccc(C(=O)Nc2cccc(Nc3ncc(Cl)c(-c4c[nH]c5ccccc45)n3)c2)c1,,inactive,inactive,,0.166 µM (active),0.0033 µM (active),0.235 µM (active),0.209 µM (active),0.468 µM (active),0.525 µM (active),0.239 µM (active),1.05 µM (active),,
CNC(=O)c1cc(Oc2ccc(NC(=O)Nc3ccc(Cl)c(C(F)(F)F)c3)cc2)ccn1,4.11%,inactive,inactive,,9.34 µM (active),0.0132 µM (active),10.5 µM (active),18.6 µM (active),14.8 µM (active),16.6 µM (active),,26.3 µM (active),,
CNC(=O)c1ccccc1Nc1nc(Nc2ccc3c(c2OC)CCC[C@@H](N2CCN(CCO)CC2)C3)ncc1Cl,,inactive,inactive,,inactive,inactive,inactive,,inactive,inactive,9.53 µM (active),18.6 µM (active),,
CN1C(=O)N[C@@H](Cc2c[nH]c3c(Cl)cccc23)C1=O,-25.9%,inactive,inactive,110%,inactive,inactive,inactive,inactive,,inactive,,,,
C#Cc1cccc(Nc2ncnc3cc(OC)c(OCCCCCCC(=O)NO)cc23)c1,,inactive,inactive,,1.05 µM (active),0.296 µM (active),0.934 µM (active),1.18 µM (active),1.05 µM (active),2.09 µM (active),8.63 µM (active) and 5.36 µM (active) and 544 nM (active),1.48 µM (active),,
c1ccc(-c2ccc(CNc3nc(-c4ccccn4)nnc3-c3ccccc3)cc2)cc1,-11.7%,inactive,inactive,,1.32 µM (active),1.18 µM (active),1.32 µM (active),,0.934 µM (active),1.05 µM (active),,2.35 µM (active),,
C[C@@H]1COCCN1c1cc(=O)n2c(n1)N(Cc1cncc(Cl)c1)[C@H](C(F)(F)F)CC2,-34.6%,inactive,inactive,106%,inactive,inactive,inactive,,,inactive,,,,
Cc1cn(CCN2CCN(c3ccccc3-c3cc(C#N)cc(C(=O)NCCCN4CCCC4)c3)CC2)c2ccccc12,15.8%,inactive,inactive,,18.6 µM (active),20.9 µM (active),18.6 µM (active),,18.6 µM (active),18.6 µM (active),,23.5 µM (active),,
CC1CCC(n2c3cnccc3c3cnc(Nc4ccc5c(n4)CCN(C(=O)CO)C5)nc32)CC1 (stereo not given),,inactive,inactive,105%,,0.152 µM (active),,,,1.21 µM (active),23.9 µM (active),,86.5% [at 8.46 µM],92.3% [at 8.46 µM]
c1cc(N[C@@H]2CCNC2)nc(-c2cnc3ccc(-c4cn[nH]c4)cn23)c1,,inactive,inactive,88.2%,8.33 µM (active),0.0132 µM (active),4.17 µM (active),,16.6 µM (active),18.6 µM (active),34.3 µM (active),,,
